A number with no mark means an inactive call. The rule behind the calls is not given here.
Target: Pantothenate synthetase (Mycobacterium tuberculosis (strain ATCC 25618 / H37Rv)) (UniProt P9WIL5)
Test: Coupled enzyme confirmation of inhibitors against recombinant Mtb PanC (AID 375);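 note: 0% = full reaction with vehicle and 100% = no enzyme background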
Conditions: coupled enzyme assay; at 10 µM, active compounds read high

Pantothenate synthetase (Mycobacterium tuberculosis (strain ATCC 25618 / H37Rv)), sequence (P9WIL5 whole entry, looked up): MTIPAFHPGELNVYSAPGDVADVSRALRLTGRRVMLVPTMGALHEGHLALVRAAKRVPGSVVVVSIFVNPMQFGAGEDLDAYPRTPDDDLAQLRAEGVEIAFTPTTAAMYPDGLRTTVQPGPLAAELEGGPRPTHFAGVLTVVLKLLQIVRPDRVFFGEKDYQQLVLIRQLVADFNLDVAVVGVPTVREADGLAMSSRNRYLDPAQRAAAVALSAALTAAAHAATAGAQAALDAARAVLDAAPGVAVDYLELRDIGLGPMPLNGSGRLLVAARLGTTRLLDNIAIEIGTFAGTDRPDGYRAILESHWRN

| Compound | inhibition [%] |
| --- | --- |
| CC(C)Sc1nc2c(c(=O)n1-c1ccc(F)cc1)SCC2 | 1 |
| O=C1CS/C(=N\C(=O)N2c3ccccc3Sc3ccccc32)N1 | 0 |
| CCOC(=O)c1c(NC(=O)COC(=O)c2c(C)noc2C)sc2c1CCC2 | 1 |
| Cc1ccc(NC(=O)c2ccccc2O)cc1 | 1 |
| COCCn1c(C)c(C(=O)O)sc1=S | 6 |
| CC(=O)Nc1ccc(NC(=O)Cn2cnc3c(cnn3C(C)(C)C)c2=O)cc1 | 3 |
| CCOCCCNC(=O)CC1Oc2ccc(C)cc2NC1=O (stereo not drawn) | 0 |
| N#CCC(=O)Nc1ncn(Cc2ccccc2Cl)n1 | 0 |
| CCOc1cc(C2CC(=O)N3CN(C4CCCCC4)CSC3=C2C#N)ccc1O (stereo not drawn) | 0 |
| Cc1cc(NC(=O)CSc2nc3ccccc3n2CC(=O)N2CCCCC2)no1 | 0 |
| CCOc1ccc(N(CC(=O)NC2CCCC(C)C2C)S(=O)(=O)c2c(C)noc2C)cc1 (stereo not drawn) | 2 |
| CC(C)C[C@H](NC(=O)[C@@H]1O[C@H]1C(=O)O)C(=O)NCCCCN=C(N)N | 1 |
| COc1ccc(CCNC(=O)c2cc(C(C)C)on2)cc1OC | 1 |
| Cc1ccc(S(=O)(=O)NCC2CCC(C(=O)NCCCN3CCOCC3)CC2)cc1 (stereo not drawn) | 0 |
| CCC1CCCCN1CCCNC(=O)CC1Oc2ccc(C)cc2NC1=O (stereo not drawn) | 0 |
| Clc1ccc(-c2nnc3sc(-c4ccc(Br)o4)nn23)cc1 | 0 |
| CCOC(=O)C1CCCN(CC(=O)NC2CC2)C1 (stereo not drawn) | 6 |
| COc1ccccc1C1N(c2ccc(F)cc2)C(=O)C2CCCN21 (stereo not drawn) | 0 |
